Shown are actives, neighbours in structure and some others; about 21% of the full set was active somewhere.
CYP2C9 inh – inhibitors of human CYP2C9; P11712; CYP2C9 Supersomes, luciferin-H conversion, luminescence; inhibition, % at 5 µM; actives 20% (n = 96,000); AID 777;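 active = blocking of liver enzyme CYP2C9 beyond about 50% at 5 µM, limit read from the data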
Target sequence (P11712 whole entry, looked up): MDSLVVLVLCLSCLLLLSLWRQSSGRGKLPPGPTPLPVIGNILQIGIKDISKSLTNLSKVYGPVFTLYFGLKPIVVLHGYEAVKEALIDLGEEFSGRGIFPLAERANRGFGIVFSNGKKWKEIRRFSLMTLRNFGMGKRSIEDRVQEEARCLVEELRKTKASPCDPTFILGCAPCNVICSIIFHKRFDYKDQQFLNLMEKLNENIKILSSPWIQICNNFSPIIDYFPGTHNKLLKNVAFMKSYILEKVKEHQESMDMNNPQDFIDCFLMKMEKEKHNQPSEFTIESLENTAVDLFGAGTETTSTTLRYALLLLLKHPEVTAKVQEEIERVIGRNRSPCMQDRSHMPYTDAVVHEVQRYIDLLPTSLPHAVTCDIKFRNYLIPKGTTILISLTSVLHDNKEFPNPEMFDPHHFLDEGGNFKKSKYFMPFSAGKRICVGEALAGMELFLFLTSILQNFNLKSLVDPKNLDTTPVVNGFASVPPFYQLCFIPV
MRP-1 activ – MRP-1 activation; H69AR cells + doxorubicin, viability rescue, CellTiter-Glo; viability increase, % at 10 µM; actives 0.61% (n = 140,000); AID 799;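 active = viability gain under doxorubicin at or above a set limit, the compound median plus 3 SD, cut at about 4.7% in these data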;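 also: MRP-1 overexpressing cells given doxorubicin 25 µM after compound pretreatment; 18-22 h compound pretreatment then 72 h with doxorubicin before readout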
CYP2C19 inhib – blocks human cytochrome P450 2C19 | inhibition, % at 5 µM | actives 21% (n = 96,000) | CYP2C19 Supersomes, luciferin-H EGE luminescence, 30 min;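 active = CYP2C19 inhibition above a set limit at 5 µM in the primary screen, cut at about 50% in these data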
MRP resist rev – reverses drug resistance mediated by MRP | H69AR cells + 2 uM doxorubicin, CellTiter-Glo, 72 h | differential viability (reversal), % at 10 µM | actives 0.04% (n = 85,000);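 active = viability drop by adding the cancer drug above about 55%, with treated viability meeting a 40% cutoff, limit read from the data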;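 also: larger differential means the compound sensitizes cells more to doxorubicin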
CYP2C9 activ – CYP2C9 (human) activation; activation factor at 5 µM; actives 1.4% (n = 96,000); recombinant CYP2C9, luciferin-H conversion, luminescence; hits give high values; factor 1 = untreated enzyme, 0 = blocked;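 active = activation factor of 2 or more for CYP2C9 at a 5 µM dose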
CYP2C19 activ – cytochrome P450 2C19 (human) activation; P33261; AID 1025; 96,000 tested, under 10 active; activation factor at 5 µM; recombinant CYP2C19, luciferin-H EGE luminescence; hits give high values; 0 = fully inhibited enzyme, 1 = untreated enzyme;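 active = activation factor of at least 2 at 5 µM in the primary screen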
Of the large screens only hits and unclear results are named; the others gave an inactive call.

O=C(Nc1nc(-c2cc3ccccc3o2)cs1)c1ccc(S(=O)(=O)N2CCCC2)cc1	none (no result: CYP2C9 inh, CYP2C19 inhib, MRP resist rev, CYP2C9 activ, CYP2C19 activ)
O=C(OCc1ccccc1)C1CCCN1C(=O)c1ccccc1[N+](=O)[O-] (stereo not drawn)	none (no result: MRP resist rev)
COc1ccc(CC(=O)Nc2ccc(-c3cn4ccc(C)cc4n3)cc2)cc1	CYP2C19 inhib 66.9 (no result: MRP resist rev)
COc1ccc(C(=O)N[C@H](C(=O)OCc2cc(=O)oc3cc(C)ccc23)C(C)C)cc1	none (no result: CYP2C9 inh, CYP2C19 inhib, MRP resist rev, CYP2C9 activ, CYP2C19 activ)
O=C1c2ccccc2S(=O)(=O)N1CC1CC(c2ccccc2)=NO1 (stereo not drawn)	CYP2C9 inh 81, CYP2C19 inhib 82
CN(C)Cc1ccccc1Sc1ccc(Br)cc1	none (no result: CYP2C9 inh, CYP2C19 inhib, MRP resist rev, CYP2C9 activ, CYP2C19 activ)
O=c1c(F)cn(C2CCCO2)c(=O)n1Cc1ccccc1F (stereo not drawn)	CYP2C19 inhib 84.2
O=C(CN1CCN(c2ccccc2F)CC1)Nc1ccc2c(c1)CCC2	none (no result: CYP2C9 inh, CYP2C19 inhib, MRP resist rev, CYP2C9 activ, CYP2C19 activ)
COC(=O)C1=NN(C(=O)c2ccc(Cl)cc2)C(O)(c2ccccc2)C1 (stereo not drawn)	none (no result: MRP resist rev)
S=C(NCCSCc1ccc(Cl)cc1)Nc1ccccc1	CYP2C9 inh 52, CYP2C19 inhib 51 (no result: MRP resist rev)
Cc1ccc(N2CCN(CCc3nc4cc(NC(=O)c5ccco5)ccc4n3C)CC2)cc1	CYP2C9 inh 69.0
CCOC(=O)c1c(C)nc2c(c(SC)nn2-c2ccccc2)c1N	none (no result: MRP resist rev)
Cc1cc2n(n1)C(c1cccs1)Nc1ccccc1-2 (stereo not drawn)	none
O=C(OCc1ccc2c(c1)OCO2)c1cccc(S(=O)(=O)N2CCCCC2)c1	CYP2C9 inh 99, CYP2C19 inhib 92
O=C(CSCc1ccc(Cl)c(Cl)c1)Nc1c[nH]c(=O)[nH]c1=O	none (no result: CYP2C9 inh, CYP2C19 inhib, MRP resist rev, CYP2C9 activ, CYP2C19 activ)
CC(=O)c1c(C)[nH]c(C(=O)N2CCc3ccccc32)c1C	CYP2C9 inh 69, CYP2C19 inhib 69
COc1ccc(OCC(=O)NCCCN2CCOCC2)cc1	none (no result: CYP2C9 inh, CYP2C19 inhib, CYP2C9 activ, CYP2C19 activ)
COc1cccc(-n2nnnc2SCC(=O)NCc2ccc3c(c2)OCO3)c1	CYP2C9 inh 60, CYP2C19 inhib 88
Cc1n[nH]c(C)c1CCC(=O)N/N=C/C=C/c1ccccc1	none (no result: CYP2C9 inh, CYP2C19 inhib, MRP resist rev, CYP2C9 activ, CYP2C19 activ)
Cc1noc(C)c1C(=O)Nc1sc(C)c(-c2ccccc2)c1C#N	CYP2C9 inh 76, CYP2C19 inhib 62
COc1ccc(OC)c(S(=O)(=O)n2ccnc2C)c1	CYP2C19 inhib 93.2
CC(CNC(=O)c1ccc(C(C)(C)C)cc1)CN(C)C (stereo not drawn)	none (no result: CYP2C9 inh, CYP2C19 inhib, MRP resist rev, CYP2C9 activ, CYP2C19 activ)
Cc1ccccc1C1C(C#N)=C2N=C(N)c3c(sc4c3CCCCC4)N2C2=C1C(=O)CCC2 (stereo not drawn)	none (no result: MRP resist rev)
COc1cccc(CNC(=O)Cn2c(=O)oc3ccccc32)c1OC	CYP2C19 inhib 66
COc1cc(CNCCc2ccc(S(N)(=O)=O)cc2)ccc1OCc1ccc(Cl)cc1	CYP2C19 inhib 53 (no result: MRP resist rev)
Cc1c(N=Cc2c(O)n(Cc3ccco3)c(=O)c3ccccc23)c(=O)n(-c2ccccc2)n1C	CYP2C9 inh 81, CYP2C19 inhib 56
O=C(CC1Sc2ccccc2NC1=O)Nc1ccccc1[N+](=O)[O-] (stereo not drawn)	none (no result: CYP2C9 inh, CYP2C19 inhib, MRP resist rev, CYP2C9 activ, CYP2C19 activ)
COc1ccc(CCNC(=O)CN(c2ccc(OC)c(OC)c2)S(C)(=O)=O)cc1	CYP2C9 inh 80
COc1cc(NC(=O)c2csc3c2CCCC3)ncn1	none (no result: MRP resist rev)
O=C(Nc1ccc2c(c1)oc1ccccc12)c1ccncc1	CYP2C9 inh 97, CYP2C19 inhib 82
O=C(CCC1N=C2c3ccccc3N=C(SCc3ccc(F)cc3)N2C1=O)NCc1ccco1 (stereo not drawn)	CYP2C9 inh 65
CCOc1cc(C(=O)Nc2cc(C)ccc2OC)ccc1OCC(=O)N1CCCCC1	none (no result: CYP2C9 inh, CYP2C19 inhib, MRP resist rev, CYP2C9 activ, CYP2C19 activ)
COc1ccc(S(=O)(=O)NCc2ccco2)c2ccccc12	CYP2C9 activ 2
COc1ccccc1N1CCN(C(=O)c2ccccc2NC(=O)C2CCCCC2C(=O)O)CC1 (stereo not drawn)	none (no result: CYP2C9 inh, CYP2C19 inhib, MRP resist rev, CYP2C9 activ, CYP2C19 activ)
CC(C)(C)c1cc(NC(=O)COC(=O)c2ccc3c(=O)n4c(nc3c2)CCC4)n(-c2ccccc2)n1	CYP2C9 inh 82, CYP2C19 inhib 77
COc1ccc(NC(=O)c2cc(C3CC3)on2)c(OC)c1	CYP2C9 activ 2.9
Cc1cc(C)c(NC(=O)c2ccc(CNS(=O)(=O)c3cc(C(F)(F)F)ccc3Cl)cc2)c(C)c1	none (no result: CYP2C9 inh, CYP2C19 inhib, MRP resist rev, CYP2C9 activ, CYP2C19 activ)
CC(C)C(=O)c1cn(CC(=O)NCc2ccco2)c2ccccc12	none (no result: CYP2C9 inh, CYP2C19 inhib, CYP2C9 activ, CYP2C19 activ)
CCOc1ccc(N(CC(=O)N2CC=C(c3ccccc3)CC2)S(=O)(=O)c2c(C)noc2C)cc1	CYP2C19 inhib 64
CCOC(=O)C1CCN(C(=O)c2ccccc2N(C)S(C)(=O)=O)CC1	none
COc1ccccc1/C=N/Nc1nccnc1Cl	CYP2C19 inhib 51
Cc1ccc(S(=O)(=O)c2c(N)n(/N=C/c3ccco3)c3nc4ccccc4nc23)cc1C	CYP2C9 inh 51
CCOC(=O)C1CCCN(Cc2cc(Br)c(OC)cc2OC)C1 (stereo not drawn)	CYP2C19 inhib 84
CC1=C(C(=O)OCC2CCCO2)C(c2cccc(O)c2)NC(=O)N1 (stereo not drawn)	CYP2C19 inhib 67
COc1ccc(C2CC(c3cccc(C)c3)n3ncnc3N2)cc1 (stereo not drawn)	CYP2C9 inh 61.3, CYP2C19 inhib 95.6
COC(=O)NCc1ccc(CNC(=O)OC)cc1	none
COc1cc(OC)cc(C(=O)N[C@H](C(=O)OCC(=O)Nc2ccc(C(C)C)cc2)C(C)C)c1	none (no result: CYP2C9 inh, CYP2C19 inhib, MRP resist rev, CYP2C9 activ, CYP2C19 activ)
CCNc1ccc(C(=O)OCC)cc1NC(=O)c1cccc(S(=O)(=O)N(C)c2ccccc2)c1	none (no result: CYP2C9 inh, CYP2C19 inhib, MRP resist rev, CYP2C9 activ, CYP2C19 activ)
CCOC(=O)CSCc1c(C#N)c2ccccc2n1C	CYP2C19 inhib 100
COC(=O)Cn1cnc2c(C#N)c3n(c2c1=O)CCCC3	none
O=C(CCCc1ccccc1)N1CCN(c2ccc([N+](=O)[O-])cc2)CC1	none (no result: MRP resist rev)
O=C(COc1ccc(S(=O)(=O)N2CCCC2)cc1)NCc1ccco1	none
COc1cc(C2C(C#N)=C(N)OC3=C2C(=O)CC(C)(C)C3)c([N+](=O)[O-])cc1OC (stereo not drawn)	none (no result: MRP resist rev)
CCc1nc(SCC(=O)Nc2cc(C)on2)c2c(=O)n(C)c(=O)n(C)c2n1	none
Cc1ccc(C2/C(=C(\O)c3ccc4c(c3)OCCO4)C(=O)C(=O)N2CCCN(C)C)o1 (stereo not drawn)	none
CC1CCc2c(sc(NC(=O)CSc3nc4c(c(C(F)(F)F)n3)CCc3ccccc3-4)c2C(N)=O)C1 (stereo not drawn)	none (no result: CYP2C9 inh, CYP2C19 inhib, MRP resist rev, CYP2C9 activ, CYP2C19 activ)
COc1ccc(Cl)cc1NC(=S)NCc1ccco1	CYP2C19 inhib 71, CYP2C9 activ 2
O=C1c2ccccc2NC(c2ccccc2)N1Cc1ccco1 (stereo not drawn)	CYP2C9 inh 59.5
COc1ccccc1N1CCN(C(=O)c2ccccc2Oc2ccccc2)CC1	CYP2C9 inh 75.0, CYP2C19 inhib 74.5
c1ccc(Oc2cccc(CN3CCCCC3)c2)cc1	CYP2C19 inhib 50 (no result: MRP resist rev)
